Screening data from PubChem.
Pf growth 96h: P. falciparum growth inhibition at 96 hours; Potency, µM (highest dose often 28.7 µM), inactives show at the top dose activity change, negative = inhibition, usual class: inhibitors; P. falciparum luciferase reporter growth, 96 h; hit rate 6.9% among 320,000; AID 504834; note: % is set by controls: 0 for no effect and ±100 for the full control effect
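Cell-based qHTS: luciferase-tagged P. falciparum in erythrocytes (2% hematocrit, 0.05% parasitemia final) incubated with compounds for 96 hours, 37 C, 5% CO2; luciferase detection reagent then added and luminescence measured.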
Sm TGR inh: inhibitors of Schistosoma mansoni thioredoxin glutathione reductase; hit rate 3% among 360,000; Q962Y6; purified TGR, DTNB reduction, TNB absorbance 405 nm; Potency, µM (highest dose often 114 µM), for the others: at the highest dose activity change, negative = inhibition, hits mostly inhibitors; note: % is set by controls: 0 for no effect and ±100 for the full control effect; nearly all actives have a fitted effect of over 60% in size
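TGR 20 nM + NADPH 100 uM (dispensed conc.), cpd preinc 15 min RT; start with NADPH (500 uM addition) then DTNB (15 mM addition). Kinetic TNB absorbance, 405 nm filter. Four-parameter Hill fit across titration.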
Pf growth 48h: P. falciparum growth inhibition at 48 hours (one generation); P. falciparum luciferase growth in erythrocytes, 48 h; Potency, µM (series often up to 28.7 µM), without a hit: at the highest dose activity change, negative = inhibition, most hits filed as inhibitors; hit rate 5.9% among 310,000; note: % is set by controls: 0 for no effect and ±100 for the full control effect
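Erythrocytes infected with P. falciparum carrying an integrated firefly luciferase reporter (2% hematocrit, 0.1% parasitemia final) were exposed to compounds in RPMI 1640 with 0.5% Albumax at 37 C, 5% CO2. Growth inhibition was scored as reduced luminescence.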
SARS PLP yeast: SARS-CoV PLP inhibition in yeast | S. cerevisiae expressing SARS-CoV PLpro, growth rescue | Potency, µM (titrated, usually from 32.9 µM), without a hit: at the highest dose activity, positive = growth rescue, actives largely listed as activators | hit rate 0.19% among 330,000; calls by dose curve; note: 0% is about no effect; nearly all actives have a fitted effect of over 55% in size
The depositor's hits bear a star; ? = inconclusive; / = no result shown; [ ] = remark or other dose. An excerpt weighted towards active compounds, which were near 12% of everything screened. Unless noted, calls come from the whole dose curve; as a rule, active = well fitted curve in the direction sought with a large enough effect; inconclusive = small, poorly fitted or top-dose-only effect, or another doubt; inactive = no such curve, though single readings can be large; an effect the other way counts as inactive or inconclusive. Potency is the fitted concentration of half-maximal effect.

SMILES	Pf growth 96h	Sm TGR inh	Pf growth 48h	SARS PLP yeast
Cc1ccc(OCC(=O)N/N=C\c2ccc(C)o2)c([N+](=O)[O-])c1	5.9µM*	-7%	0%	-2%
O=C(Nc1ccccc1Cl)C(=O)c1cn(CC(=O)N2CCOCC2)c2ccccc12	12µM*	0%	139%	-1%
Cc1ccc(NC(=O)CC2Sc3ccccc3NC2=O)c(Br)c1 (stereo unspecified)	/	-8%	/	/
Cc1ccc(/C=N/n2c(-c3cccnc3)n[nH]c2=S)o1	-14%	28µM*	5%	0%
CCN(CCn1cccn1)Cc1cn[nH]c1-c1cccc2ccccc12	3%	-7%	-19%	0%
CCOC(=O)c1cc2c(ccn2C)n1Cc1ccc(C#N)cc1	4.1µM*	8%	-4%	-3%
COc1ccc(-c2cn[nH]c2-c2ccc(OC)cc2O)cc1	12µM*	15%	9.3µM*	-6%
CCCC1=[N+](CC(=O)c2ccccc2)CCn2c(C)ccc21	10%	-31%	?	-6%
Cc1ccc2nc(Nc3nc(CSc4nnc(C)s4)cc(=O)[nH]3)nc(C)c2c1	3.3µM*	0%	?	0%
O=C(NCc1ccc(Cl)cc1)C(=O)c1cn(CC(=O)N2CCOCC2)c2ccccc12	13µM*	-8%	19%	-2%
CCCN(Cc1nnc(-c2cccs2)o1)C(=O)CN1C(=O)NC2(CCCCC2C)C1=O (stereo unspecified)	?	-2%	-28%	1%
CC(=O)c1ccc(S(=O)(=O)N2CCNC(=O)C2)cc1	/	/	/	5%
CCCC(=O)OC1=CN(Cc2ccccc2)S(=O)(=O)c2ccccc21	/	2%	/	/
Cc1ccc(CN2CCc3c(OCC(=O)Nc4cc(C)ccc4C)cccc3C2=O)cc1	5.9µM*	-9%	?	-3%
O=c1c2cnn(-c3ccccc3)c2nc(-c2ccco2)n1-c1ccccc1	10µM*	-13%	10µM*	-1%
CCC(C)(C)NC(=O)C(c1cccc(OC)c1OC)N(Cc1ccc(OC)cc1)C(=O)CCC(=O)Nc1cc(C)on1 (stereo unspecified)	9%	22%	8.3µM*	-1%
COc1ccc2c(C)cc(=O)oc2c1C	5.9µM*	2%[11.4 µM]	/	8%
CCCCCCCCNc1ncnc2ccccc12	5.2µM*	-32%	/	-27%
COC(=O)c1c(C)oc(C)c1S(=O)(=O)Nc1ccccc1	-5%	-5%	?	0%
CCn1cc(C(=O)NCc2ccccc2)c(=O)c2cc(F)c(N3CCN(C(=O)c4ccco4)CC3)cc21	1.7µM*	3%	/	8%
CCc1cccc(C)c1NC(=O)C1CCCN1S(=O)(=O)c1cccc2nsnc12 (stereo unspecified)	/	0%	/	/
CC(=O)OCC1=C(C(=O)O)N2C(=O)C(NC(=O)COc3ccc(F)cc3)C2SC1 (stereo unspecified)	28%	14µM*	-10%	-1%
CCOP(=O)(Cc1ccc(C#N)o1)OCC	14%	-21%	12%	0%
CC(NC(=O)c1c(F)cccc1Cl)c1ccc(-n2ccnc2)cc1 (stereo unspecified)	-5%	?	-19%	-2%
CCC(C)NC(=O)CSc1ccc(S(=O)(=O)N2CCN(Cc3ccccc3)CC2)cn1 (stereo unspecified)	9.3µM*	-1%	?	1%
SMILES	Pf growth 96h	Sm TGR inh	Pf growth 48h	SARS PLP yeast
CCN1/C(=C/c2ccc3cccc(C)c3[n+]2CC)Sc2ccccc21	?	26%	?	-37%
Cc1cc(Oc2ccc(C(C)(C)C)cc2)nc(N2CCOCC2)n1	10µM*	13%	/	7%
CCC1(c2ccccc2)CCC(=O)NC1=O (stereo unspecified)	?	/	19µM*	/
Cn1c(=O)oc2cc(S(=O)(=O)N3CCCC(C(=O)NCCc4ccc(Cl)cc4)C3)ccc21 (stereo unspecified)	/	3%	/	/
O=C(CSc1ccc(-c2ccco2)nn1)Nc1ccc(F)cc1	1%	?	8%	-6%
Cc1ccc(-n2ncc3c(N4CCCCCC4)ncnc32)cc1C	/	5%	/	/
Cc1nnc2c(N3CCN(c4ccccc4F)CC3)nc3ccccc3n12	/	-3%	/	/
CCOc1ccc(CCNC(=O)c2ccc(Cl)c(S(=O)(=O)N3CCOCC3)c2)cc1OCC	?	-2%	12µM*	5%
c1ccc(-c2ccc(C3=Nn4c(nnc4-c4cccs4)SC3)cc2)cc1	13µM*	8%	9.3µM*	-1%
CCCOc1ccc(NC(=O)CC2C(=O)N(c3ccc(OC)cc3)C(=O)N2CCc2ccncc2)cc1 (stereo unspecified)	/	10%	/	/
N#CC(C#N)=C(N)/C(C#N)=C/c1cc(O)c(O)c(O)c1	9.3µM*	?	12µM*	/
COc1ccc(C(=O)n2nnc3ccccc32)cc1Br	/	?	-8%	-1%
CCOc1ccc(NC(=O)CCS(=O)(=O)c2ccc3nc(C)sc3c2)cc1	/	4%	/	/
c1csc(C2=Nn3c(nnc3-c3ccncc3)SC2)c1	-11%	2%	53%	-2%
O=C1C2C3C=CC(C3=C(c3ccccc3)c3ccccc3)C2C(=O)N1Cc1ccccc1 (stereo unspecified)	35%	7.9µM*	/	-41%
CC1=NN(c2ccccc2)C(=O)/C1=C/C=C/c1ccc(N(C)C)cc1	?	6%	?	-1%
Cc1cc(C)c(S(=O)(=O)NC2CC(C)(C)NC(C)(C)C2)cc1Br	?	2%	?	3%
CC(C)OC(=O)c1c(NC(=O)c2cc3nc(-c4ccccc4)cc(C(F)(F)F)n3n2)sc2c1CCCC2	/	-8%	/	/
O=C(CCSc1ccc(Cl)cc1)c1cccs1	0%	2.2µM*	14%	-1%
Cc1cccc(NC(=O)c2cc(-c3ccc4c(c3)OCCO4)on2)c1	/	2%	/	/
COc1ccc(CCC(C)NCCc2ccc(Cl)cc2Cl)cc1 (stereo unspecified)	-14%	-1%	?	/
N#CCSc1ccc(S(=O)(=O)N2CCOCC2)cn1	/	/	/	26%
CSc1ccc(CNC(=O)CCc2c(C)nn(-c3ccc(N4CCCC4)nn3)c2C)cc1	/	4%	/	/
CCc1ccc(NC(=O)CC2C(=O)N(c3cccc(OC)c3)C(=O)N2Cc2ccco2)cc1 (stereo unspecified)	/	40µM*	/	/
CS(=O)(=O)N(Cc1ccco1)CC(O)Cn1c2ccccc2c2ccccc21 (stereo unspecified)	/	-6%	9.3µM*	-3%
COC(=O)C1=C(c2ccccc2OCc2ccccc2)C[C@@H]2CC[C@H]1N2C(=O)NCc1ccccc1	4.1µM*	1%	10µM*	2%
CC(=O)c1c2c3c(cccc3n(C)c1=O)C(=O)c1ccccc1-2	-17%	8.9µM*	8%	0%
Cc1ccc(CS(=O)(=O)c2ccc(C(=O)N3CCN(c4ccccn4)CC3)cc2[N+](=O)[O-])cc1	?	32µM*	-26%	0%
COc1ccc(NC(=O)[C@@H]2CCCN2C(=O)[C@@H]2Cc3ccccc3CN2C(=O)OC(C)(C)C)cc1	12µM*	-1%	12µM*	-3%
